# Most compounds without a hit are left out; they make up all but 1.5% or so of the library.
# sPLA2-III inh – Inhibits HGIII-sPLA2 liposome hydrolysis, primary screen | Q9NZ20 | QFRET BODIPY PC-A2 liposome hydrolysis, fluorescence | inhibition, % at 12.2 µM | 0.56% of 370,000 active | AID 743126;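 active = inhibition above mean plus 3 SD of compounds lying within the high and low control bounds, cut at about 19% in these data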;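 also: 0% = median of test compound wells and 100% = no enzyme DMSO wells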
# AI-2 QS modul – modulates the Vibrio harveyi AI-2 quorum sensing system; Vibrio harveyi JMH597 AI-2 luminescence/OD600 ratio, 9 h; active compounds read low; strain lacks LuxN and CqsS sensors; 0 = neutral-control median; activity change, % at 7.5 µM; 0.4% of 300,000 active; AID 2094; in the data active = activity change below about -75%, passing the limit was not always enough;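 also: luminescence divided by OD600 gain over 9 h not by final OD600 alone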
# Rin1 Abl inh – human Rin1-Abl interaction inhibition; AID 588664; inhibition, % at 7.35 µM; 0.4% of 360,000 active; TR-FRET Rin1/Abl binding, biochemical; P00519+Q13671; in the data active = inhibition above about 5%, passing the limit was not always enough
# ARNT-TACC3 inh – disrupts binding between human ARNT and TACC3 | Q9Y6A5 | AlphaScreen His-ARNT PAS-B/GST-TACC3 binding, luminescence; TACC3 fragment carries E629A point mutation | inhibition, % at 9.99 µM | 0.66% of 390,000 active | AID 623870;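 active = mean inhibition of replicates at least 50% and at least half of replicates each reaching 50%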;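 also: 0% = complete ARNT plus TACC3 wells and 100% = ARNT alone without TACC3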
# Rin1-Abl confirm – Rin1-Abl interaction inhibition confirmation; shares compounds with Rin1 Abl inh; TR-FRET Rin1-Abl binding, purified proteins; inhibition, % at 7.35 µM; 49% of 1,300 active
# GFP quench – counter-screen for Rin1-Abl inhibitors: GFP fluorescence quenchers | shares compounds with Rin1 Abl inh | inhibitors/quenchers counterscreen | inhibition, % at 6.75 µM | 8.5% of 1,300 active | AID 602125;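 also: ABL1-eGFP fusion protein alone without its partner RIN1-SBP; 0% = protein with vehicle and 100% = wells lacking protein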
# GFP quench dose – GFP fluorescence interference dose response. 230 tested, under 10 active. AID 602182. GFP fluorescence interference/quenching counterscreen. IC50, µM. shares compounds with Rin1 Abl inh; call rule not given here;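 also: ABL1-eGFP fusion protein alone without its RIN1 binding partner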
# * = called active by the depositor; x = not tested or not shown. Rule as the data show it, unless noted: active = inhibition above about 6.5%; inactive = the rest.
SMILES,sPLA2-III inh,AI-2 QS modul,Rin1 Abl inh,ARNT-TACC3 inh,Rin1-Abl confirm,GFP quench,others
OC[C@@H]1CN(Cc2ccc(-c3ccccc3)cc2)C[C@H](n2cnc3c(NC4CCC4)ncnc32)O1,-21,x,18*,x,24*,-1,GFP quench dose=>68
CCn1c(Cc2ccccc2)nnc1SCC(=O)Nc1ccc(OC)cc1,-6,6,-12,-3,x,x,
CN(CC(=O)Nc1ccccc1Br)C(=O)CNC(=O)c1ccc(Oc2ccccc2)cc1,-14,-1,7.6*,4,-2,0,
CCN(C(=O)COC(=O)c1cc(Cl)ccc1OC)c1c(N)n(Cc2ccccc2)c(=O)[nH]c1=O,4,x,8.7*,3,-3,2,
C[C@H]1CCCCO[C@H](CN(C)C(=O)Nc2cccc3ccccc23)[C@@H](C)CN([C@@H](C)CO)C(=O)c2cc(NS(=O)(=O)c3ccc(Cl)cc3)ccc2O1,x,x,x,13,x,x,
CC(=O)c1cccc(OCc2cc(C(=O)N3CCC(N4CCCCC4)CC3)no2)c1,-2,-1,9.9*,-2,6,0,
COc1cc2nc(Nc3ccc(C)c(Cl)c3)nc(N)c2cc1OC,-12,44,11,6,x,x,
CC(=O)NC(c1ccco1)c1cc(Cl)c2cccnc2c1O (stereo not drawn),-1,x,11*,x,11*,3,
COc1ccc(CCNC(=O)CSc2nc3[nH]ncc3c(=O)n2-c2ccccc2Br)cc1OC,-2,10,8.2*,1,8.6*,-4,
CNc1nc(OC)nc(N(C#N)CN2C(=O)c3ccccc3S2(=O)=O)n1,12,37,19*,-7,1,0,
Cc1noc(C)c1NC(=O)N(C)C[C@@H]1Oc2ccc(NC(=O)CCC(F)(F)F)cc2C(=O)N([C@H](C)CO)C[C@@H]1C,x,x,x,-2,x,x,
CCC(=O)NC(c1cccs1)c1cc([N+](=O)[O-])c2cccnc2c1O (stereo not drawn),19,8,10*,71*,6.3*,9.3*,
CC(C)c1ccc(NC(=O)CSc2nnc(CN3CCOCC3)n2C)cc1,12,32,18*,x,26*,1,GFP quench dose=>67
Cc1cccc(N=Nc2ccc(O)c3ncccc23)c1,4,26,6.9*,22,6.5*,4,
O=C(COc1ccccc1)NCC(=O)Nc1ccc(S(=O)(=O)NCc2ccco2)cc1,-20,26,-1,-4,x,x,
c1ccc(-c2nnc(-c3ccccc3)nn2)cc1,7,14,0,x,x,x,
C[C@@H]1CN([C@@H](C)CO)C(=O)c2cc(N(C)C)ccc2O[C@H]1CN(C)C(=O)Nc1ccc(C(F)(F)F)cc1,x,x,x,-4,x,x,
Cc1ccc(OCC(=O)Nc2cccc(O)c2)cc1C,-14,-40,2,-6,x,x,
CCOC(=O)CN1C(=O)NC2NC(=O)NC21 (stereo not drawn),3,1,14*,-7,18*,0,GFP quench dose=>68
COc1cccc(-c2cn(CC[C@@H]3CC[C@@H](NC(=O)CN(C)C)[C@@H](CO)O3)nn2)c1,x,x,x,3,x,x,
O=c1cc(-c2ccc(O)c(O)c2)oc2cc(O)c([C@@H]3O[C@H](CO)[C@@H](O)[C@H](O)[C@H]3O)c(O)c12,4,x,22*,11,28*,10*,
CSC(=S)N/N=C/c1ccc(Br)cc1,14,-13,3,2,x,x,
CC(=O)NCCc1nc2cc(NS(=O)(=O)c3ccc(Cl)cc3)ccc2n1C,2,12,-1,-2,x,x,
CO[C@H]1CN(C)C(=O)c2ccc(NC(=O)c3cccc(F)c3)cc2OC[C@H](C)N(C(C)=O)C[C@H]1C,x,x,x,-1,x,x,
CCOC(=O)c1sc(Nc2nc3c(OC)cccc3s2)nc1C,-3,-1,-1,3,x,x,
SMILES,sPLA2-III inh,AI-2 QS modul,Rin1 Abl inh,ARNT-TACC3 inh,Rin1-Abl confirm,GFP quench,others
CN(Cc1ccccc1)C(=O)c1ccc(NC(=O)Cc2ccc(NC(=O)C3CCN(C(=O)C4CCCC4)CC3)cc2)cc1,-43,x,14*,1,19*,-2,GFP quench dose=>68
O=C(NCc1ccccc1Cl)c1cc2ccccc2oc1=O,-2,-9,-4,-2,x,x,
CC(C)NC(=O)N(C)C[C@@H]1OCCCC[C@@H](C)Oc2ccc(NC(=O)Cc3ccccc3)cc2C(=O)N([C@H](C)CO)C[C@@H]1C,x,x,x,-11,x,x,
COc1cc(NC(=O)CSCc2ccc(Cl)cc2)c(C(=O)O)cc1OC,7,8,0,-2,x,x,
Cc1cccc(S(=O)(=O)N[C@H]2CC[C@H](CCNC(=O)CCN3CCCCC3)O[C@@H]2CO)c1,x,x,x,-23,x,x,
Cc1ccc(S(=O)(=O)Nc2ccc3c(c2)C(=O)N([C@H](C)CO)C[C@H](C)[C@@H](CN(C)C(=O)C2CCCCC2)OCCCC[C@@H](C)O3)cc1,x,x,x,-4,x,x,
O=C(Nc1ccc(O)cc1C(=O)O)c1cccc(Br)c1,-15,2,16*,-5,24*,-1,GFP quench dose=>68
O=C(Nc1ccn([C@H]2CC[C@@H](CO)O2)c(=O)n1)c1ccccc1,9,19,24*,-16,22*,-2,GFP quench dose=>68
COc1cccc(/C=N/NC(=S)Nc2cccnc2)c1,3,21,0,3,x,x,
Oc1ccc(/C=N/Nc2ccnc3cc(Cl)ccc23)c(O)c1O,-7,x,24*,x,26*,7.5*,
O=S(=O)(Nc1nccs1)c1ccc(Br)cc1,-11,23,11*,-6,-2,0,
COc1ccc(C(C[N+](=O)[O-])c2c(C)[nH]n(-c3ccccc3)c2=O)cc1 (stereo not drawn),11,35,11*,72*,6.6*,-2,
CO[C@H]1CN(C)C(=O)c2ccc(NC(=O)c3cnccn3)cc2OC[C@@H](C)N(C)C[C@@H]1C,x,x,x,-6,x,x,
O=C(N/N=C/c1ccc(OCc2ccc(F)cc2)cc1)c1ccccc1,-1,31,3,-7,x,x,
COC(=O)C1=C[C@@H](C(=O)OC)[C@@H]2C3=C(C(=O)C2(C)C)[C@H](c2ccccc2)[C@@H]2C(=O)N(C)C(=O)[C@@H]2[C@@H]3C1,0,11,19*,x,17*,-1,
CO[C@@H]1CN(C)C(=O)c2ccc(NC(=O)C3CC3)cc2OC[C@H](C)N(C(=O)Cc2ccccn2)C[C@@H]1C,x,x,x,6,x,x,
Cc1c(NC(=S)N/N=C/C=C/c2ccccc2)c(=O)n(-c2ccccc2)n1C,4,8,-4,-21,x,x,
C[C@H](CO)N1C[C@H](C)[C@@H](CN(C)Cc2ccc(-c3ccccc3)cc2)Oc2c(NS(=O)(=O)c3cn(C)cn3)cccc2C1=O,-12,x,36*,29,29*,-2,

# Bioassay records as filed in PubChem BioAssay.
